Only a selection was taken, and hits are over-represented in it overall.
IDE exosite inh = exo-site inhibitors of human IDE, primary screen, biochemical, fluorescence anisotropy, probe displacement | hit rate 6.3% among 17,000 | AID 1259349, 2017 | z-score at 20 µM | purified IDE, FL-6b probe fluorescence polarization; hits give low values | Insulin-degrading enzyme (Homo sapiens), P14735;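 active = z-score of -3 or lower, meaning strong loss of probe binding signal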;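 note: His-tagged human IDE residues 42-1019 made in E. coli with 30 nM FL-6b probe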
Target sequence (P14735 42-1019 limits assumed): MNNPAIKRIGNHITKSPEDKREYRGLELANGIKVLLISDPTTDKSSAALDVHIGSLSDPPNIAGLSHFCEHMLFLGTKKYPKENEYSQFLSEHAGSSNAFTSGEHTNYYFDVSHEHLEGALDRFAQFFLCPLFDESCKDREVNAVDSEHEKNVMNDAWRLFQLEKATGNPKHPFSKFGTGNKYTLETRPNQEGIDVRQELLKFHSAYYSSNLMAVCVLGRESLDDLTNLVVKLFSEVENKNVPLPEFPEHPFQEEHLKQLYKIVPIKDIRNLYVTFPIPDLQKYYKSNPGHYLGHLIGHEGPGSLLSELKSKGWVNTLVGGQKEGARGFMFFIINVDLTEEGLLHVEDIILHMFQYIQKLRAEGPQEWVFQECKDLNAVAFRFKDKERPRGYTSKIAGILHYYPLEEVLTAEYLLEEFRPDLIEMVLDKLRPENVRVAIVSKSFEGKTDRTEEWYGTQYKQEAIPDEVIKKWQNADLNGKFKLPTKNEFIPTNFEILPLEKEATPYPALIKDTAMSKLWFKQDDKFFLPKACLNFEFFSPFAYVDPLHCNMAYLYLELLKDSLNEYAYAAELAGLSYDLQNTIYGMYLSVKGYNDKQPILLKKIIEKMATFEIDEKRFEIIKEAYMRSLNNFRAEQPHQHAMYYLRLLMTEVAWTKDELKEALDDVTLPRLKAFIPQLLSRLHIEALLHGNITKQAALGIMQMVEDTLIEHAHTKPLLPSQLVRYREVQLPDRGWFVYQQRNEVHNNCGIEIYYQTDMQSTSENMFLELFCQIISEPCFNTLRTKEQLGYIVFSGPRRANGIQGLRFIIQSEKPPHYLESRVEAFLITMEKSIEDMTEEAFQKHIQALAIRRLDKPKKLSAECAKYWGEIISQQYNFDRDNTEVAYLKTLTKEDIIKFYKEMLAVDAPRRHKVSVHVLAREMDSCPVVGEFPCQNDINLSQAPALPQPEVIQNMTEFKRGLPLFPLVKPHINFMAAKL
The depositor's hits bear a star.

SMILES | IDE exosite inh
CO[C@@H]1CN(C)C(=O)c2cc(NC(=O)NC3CCCCC3)ccc2OC[C@H](C)N(CC2CCOCC2)C[C@@H]1C | -0.6
c1ccc(CN2C[C@@H]3N[C@H](C2)C3c2ccc(-c3ccncc3)cc2)cc1 (stereo partly specified) | 2.4
CCCC(=O)N1CC2(C1)CN(Cc1ccccc1F)[C@H](CO)c1c2c2ccc(OC)cc2n1C | 0.028
CN1C(=O)c2cc(NC(=O)c3cccc(F)c3)ccc2OC[C@@H]2O[C@H](CC(=O)NCc3ccccc3Cl)CC[C@@H]21 | -0.41
Cc1ccccc1-c1ccc(C2[C@H]3CNC[C@@H]2N3C(=O)Nc2ccc(C(F)(F)F)cc2)cc1 (stereo partly specified) | -1.8
CS(=O)(=O)N1CC(=O)N2[C@H](CO)[C@H](c3ccc(C#Cc4cccc(F)c4)cc3)[C@@H]2C1 | -9*
COc1ccccc1C#Cc1ccc([C@H]2[C@@H](CO)N(C(=O)C3CCCCC3)[C@H]2C#N)cc1 | -5.1*
COCC(=O)N1CC(=O)N2[C@@H](CO)[C@@H](c3ccc(C#Cc4cccc(OC)c4)cc3)[C@@H]2C1 | -7*
COc1ccccc1-c1ccc([C@H]2[C@@H](CO)N3CCCCN(Cc4ccncc4)C[C@@H]23)cc1 | -4.6*
CN1C(=O)c2cc(NC(=O)C3CCOCC3)ccc2OC[C@@H]2O[C@H](CC(=O)NCC3CCCCC3)CC[C@@H]21 | 0.62
COc1ccc2c3c([nH]c2c1)[C@H](CO)N(CC1CC1)CC31CCN(S(=O)(=O)c2cccc(F)c2)CC1 | -0.52
CO[C@@H]1CN(C)C(=O)c2ccc(NC(=O)Nc3cc(F)ccc3F)cc2OC[C@@H](C)N(C(=O)c2ccccn2)C[C@H]1C | -1.2
O=C(Nc1ccccc1F)N1CC(=O)N2[C@H](CO)[C@@H](c3ccc(-c4ccc(F)cc4)cc3)[C@@H]2C1 | 1.1
COCC(=O)N1CCCCN2[C@H](CO)[C@@H](c3ccc(C#Cc4cccnc4)cc3)[C@@H]2C1 | 0.082
O=C(c1cccnc1)N1CC2(C1)[C@H](c1ccccc1)[C@@H](CO)N2C(=O)CC1CC1 | -0.68
CO[C@H]1CN(C)C(=O)c2cc(NS(C)(=O)=O)ccc2OC[C@@H](C)N(C(=O)C2CCOCC2)C[C@H]1C | 0.47
OC[C@H]1[C@H](c2ccc(-c3ccc(F)cc3)cc2)[C@@H]2CN(Cc3ccncc3)CCCCN12 | 2.9
COc1ccccc1NC(=O)N1CC(=O)N2[C@@H](CO)[C@@H](c3ccc(C#CCC(C)C)cc3)[C@@H]2C1 | 1.9
COc1ccccc1C#Cc1ccc([C@H]2[C@@H](C#N)N(C(=O)C3CC3)[C@H]2CO)cc1 | -9*
CS(=O)(=O)N1CC2(C1)[C@H](c1ccccc1)[C@@H](CO)N2Cc1ccccc1 | -1.3
COc1cc(CN2CC3(CCN(C(=O)c4cccnc4)CC3)c3c([nH]c4cc(OC)ccc34)[C@@H]2CO)cc(OC)c1 | -4.1*
O=C(NC1CCCC1)N1CC(=O)N2[C@H](CO)[C@@H](c3ccc(-c4cccnc4)cc3)[C@@H]2C1 | -12*
OC[C@H]1[C@H](c2ccc(-c3ccccc3F)cc2)[C@@H]2CN(Cc3cccnc3)CCCCN12 | 2.6
C/C=C/c1ccc(C2[C@@H]3CN(C(=O)NC4CCCCC4)C[C@H]2N3)cc1 (stereo partly specified) | -0.36
C/C=C/c1ccc([C@@H]2[C@@H](CO)N(C(=O)NCCC)[C@H]2CNC(=O)C2CC2)cc1 | 1.7
SMILES | IDE exosite inh
CCC(=O)N1CCCCN2[C@@H](CO)[C@@H](c3ccc(-c4ccc(F)cc4)cc3)[C@@H]2C1 | 0.52
O=C(c1ccccc1)N1CC(=O)N2[C@H](C1)[C@@H](c1ccc(-c3ccccc3)cc1)[C@@H]2CO | -0.84
CCC(=O)N1CCCCN2[C@H](CO)[C@H](c3ccc(C#Cc4cccnc4)cc3)[C@@H]2C1 | -10*
CN1CCN(C(=O)C[C@H]2CC[C@@H]3[C@H](COC[C@H](O)CN3Cc3cccc(-c4ccncc4)c3)O2)CC1 | -1
COCC(=O)N1CCC2(CC1)CN(S(C)(=O)=O)[C@H](CO)c1[nH]c3cc(OC)ccc3c12 | -0.81
N#C[C@@H]1[C@@H](c2ccc(C#Cc3ccccc3F)cc2)[C@@H](CO)N1C(=O)C1CCCCC1 | 2.9
O=C(C[C@@H]1CC[C@H]2NC[C@@H](O)COC[C@@H]2O1)NCc1ccc2c(c1)OCO2 | 0.39
C[C@H]1CN([C@@H](C)CO)C(=O)CCCn2cc(nn2)CO[C@H]1CN(C)C(=O)Nc1cccc2ccccc12 | -0.74
CC(C)CC#Cc1ccc([C@H]2[C@@H](CO)N3CCCCN(C(=O)NC4CCCC4)C[C@@H]23)cc1 | -0.55
CCCNC(=O)N1C[C@@H]2N[C@H](C1)C2c1ccc(-c2ccc(F)cc2)cc1 (stereo partly specified) | 2.2
C/C=C/c1ccc([C@@H]2[C@@H](CO)N3C(=O)CN(C(=O)c4cnccn4)C[C@@H]23)cc1 | 1.2
COC(=O)C[C@@H]1C[C@@H]2c3cc(NC(=O)c4ccc5c(c4)OCO5)ccc3O[C@@H]2[C@@H](CO)O1 | -0.27
O=C(NC[C@@H]1N[C@@H](CO)[C@H]1c1ccccc1)C1CCC1 | 2.5
CCCNC(=O)N1CC(=O)N2[C@H](C1)[C@H](c1ccc(-c3ccc(F)cc3)cc1)[C@@H]2CO | -0.28
O=C(Nc1ccccc1F)N1CCCCN2[C@H](CO)[C@@H](c3ccc(/C=C/c4ccccc4)cc3)[C@H]2C1 | -1.7
COc1cccc(C#Cc2ccc([C@@H]3[C@@H](C#N)N(C(=O)C4CCC4)[C@H]3CO)cc2)c1 | 1.5
C/C=C/c1ccc([C@@H]2[C@@H](CO)N3C(=O)CN(C(=O)c4ccncc4)C[C@@H]23)cc1 | 1.1
C[C@@H]1CN([C@H](C)CO)C(=O)c2cc(NS(=O)(=O)c3cn(C)cn3)ccc2O[C@H]1CN(C)S(=O)(=O)c1ccc(F)cc1 | -4.5*
O=C1Nc2ccccc2OCc2cn(nn2)CC[C@H]1Cc1ccc(-c2ccccc2)cc1 | -0.78
O=C(Cc1ccccn1)N1CC(=O)N2[C@H](C1)[C@@H](c1ccc(-c3ccc(F)cc3)cc1)[C@@H]2CO | 1.9
COCC#Cc1ccc([C@@H]2[C@@H](CO)N3C(=O)CN(C(=O)C4CCOCC4)C[C@H]23)cc1 | 0.85
CCS(=O)(=O)N1CC(=O)N2[C@H](CO)[C@H](c3ccc(-c4ccc(C)cc4)cc3)[C@@H]2C1 | -0.8
COc1ccccc1C#Cc1ccc([C@H]2[C@H]3CN(C(=O)C4CCC4)CCCCN3[C@H]2CO)cc1 | -18*
O=C(c1ccncc1)N1CC(=O)N2[C@@H](CO)[C@@H](c3ccc(-c4cccnc4)cc3)[C@@H]2C1 | 1.8
CN(C)C(=O)c1ccc(-c2ccccc2[C@@H]2[C@@H](CO)N(C(=O)C3CC3)[C@H]2C#N)cc1 | -0.73
SMILES | IDE exosite inh
O=C(Nc1ccccc1F)N1CCCCN2[C@H](C1)[C@@H](c1ccc(C#Cc3cccnc3)cc1)[C@@H]2CO | -5.1*
O=C(NC1CCCC1)N1CC(=O)N2[C@@H](CO)[C@@H](c3ccc(-c4cccnc4)cc3)[C@@H]2C1 | 1.3
O=C(c1cccc(F)c1)N1CC(=O)N2[C@@H](CO)[C@H](c3ccc(-c4cccnc4)cc3)[C@@H]2C1 | 1.5
CCC(=O)Nc1ccc2c(c1)OC[C@H](C)N(Cc1ccccc1)C[C@H](C)[C@H](OC)CN(C)C2=O | 1.3
CCCNC(=O)N1[C@@H]2CNC[C@H]1C2c1ccc(-c2cccnc2)cc1 (stereo partly specified) | 1.6
C[C@@H]1CCCCO[C@H](CN(C)S(=O)(=O)c2cn(C)cn2)[C@@H](C)CN([C@@H](C)CO)C(=O)c2cc(NC(=O)Nc3cccc4ccccc34)ccc2O1 | -0.62
CCCC(=O)Nc1ccc2c(c1)C(=O)N(C)C[C@H](OC)[C@@H](C)CN(C(=O)c1ccccn1)[C@H](C)CO2 | 2.1

Compound activity: PubChem BioAssay, Broad Institute
